# Values without a mark were called inactive. Activity calls are given as the source filed them.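 The calls were made as follows: active = inhibition at or above 50% relative to wild type and mutant plate controls; inactive = inhibition below 50%.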
# Assay: loss of swimming-algae plug formation – whole organism, Chlamydomonas reinhardtii, WT vs cilia-less mutant, absorbance, 96-well, primary screen (AID 463189);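 also: 0% = wild type cc124 cells in DMSO and 100% = ciliumless bld1 mutant cells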
# Conditions: Chlamydomonas reinhardtii gravitaxis, OD600 absorbance, 2 days; at 10 µM; active compounds read high
row,Compound,inhibition
1,NC(=O)c1cnccn1,1.54%
2,COc1cc(-c2ccc(=O)[nH]n2)ccc1OC(F)F,8.84%
3,Cc1cccc(C#Cc2ccccc2)n1,8.4%
4,CC1=C(/C=C/C(C)=C/C=C/C(C)=C/C(=O)Nc2ccc(O)cc2)C(C)(C)CCC1,1.68%
5,COCc1nc2c([nH]1)c(=O)n(C)c(=O)n2CC(C)C,1.31%
6,CCCCNc1c(C(=O)OCC)c(C)nc2c1cnn2CC,8.88%
7,COc1ccc2c(c1)c(CC(=O)N1CCOCC1)c(C)n2C(=O)c1ccc(Cl)cc1,6.6%
8,NC(=O)C(=O)O,0.681%
9,CN1CCC[C@H]1c1cccnc1,0.862%
10,CC(/C=C/c1cccc(Oc2ccc(F)cc2)c1)N(O)C(N)=O (stereo not given),4.78%
11,CC1CC2C3CCC4=CC(=O)C=C[C@]4(C)[C@@]3(F)[C@@H](O)C[C@]2(C)[C@@]1(O)C(=O)CO (stereo not given in full),5.99%
12,Nc1ncnc2c1ncn2[C@@H]1O[C@H](CO)[C@H](O)C1O (stereo not given in full),5.53%
13,N[C@H](CCC(=O)NCS(=O)(=O)O)C(=O)O,4.82%
14,O=c1cc(-c2ccc(O)cc2)oc2cc(O)cc(O)c12,14.8%
15,CC(CCc1ccc(O)cc1)NCCc1ccc(O)c(O)c1 (stereo not given),-1.59%
16,O=C(O)CNC(=O)C(CS)Cc1ccccc1 (stereo not given),-0.967%
17,Cc1ccc(S(=O)(=O)N[C@@H](Cc2ccccc2)C(=O)CCl)cc1,-2.77%
18,C[N+](C)(C)CCC(=O)c1cccc2ccccc12,7.13%
19,Nc1nc2ccc(Cl)cc2c2nc(-c3ccco3)nn12,1.54%
20,O=C(O)CCC(C(=O)O)N1C(=O)c2ccccc2C1=O (stereo not given),0.124%

row,Compound,inhibition
1,Oc1cc2c(cc1O)C(c1ccccc1)CNCC2 (stereo not given),-4.78%
2,C[N+](C)(C)CCOC(N)=O,7.07%
3,Nc1nc(Cl)nc2c1ncn2[C@@H]1O[C@H](COP(=O)(O)OP(=O)(O)OP(=O)(O)O)[C@H](O)C1O (stereo not given in full),0.076%
4,NC(N)=NCCCCN=C(N)N,-4.67%
5,COC(=O)C(C)(N)Cc1ccc(O)cc1 (stereo not given),9.13%
6,COC(=O)[C@H](NC(=O)c1cc(-c2ccccc2)nc2ccccc12)c1ccccc1,1.92%
7,COc1ccc(NC(=O)/C=C/c2ccc(Cl)cc2)cc1,6.25%
8,COc1cc(OC)c(/C=C2/C(=O)Nc3ccccc32)c(OC)c1,6.51%
9,C1CCC(N=C(NC23CC4CC(CC(C4)C2)C3)N2CCOCC2)CC1,2.95%
10,CC(O)C(O)[C@H]1CNc2nc(N)[nH]c(=O)c2N1 (stereo not given in full),6.73%
11,FC(F)(F)c1ccccc1-n1ccnc1,2.41%
12,Cc1nc(N=Nc2ccc(C(=O)O)cc2)c(COP(=O)(O)O)c(C=O)c1O,8.14%
13,O=C(Nc1cc(C(=O)Nc2ccc(S(=O)(=O)O)cc2S(=O)(=O)O)cc(C(=O)Nc2ccc(S(=O)(=O)O)cc2S(=O)(=O)O)c1)Nc1cc(C(=O)Nc2ccc(S(=O)(=O)O)cc2S(=O)(=O)O)cc(C(=O)Nc2ccc(S(=O)(=O)O)cc2S(=O)(=O)O)c1,10.7%
14,CC(C)NCC(O)COc1cccc2ccccc12 (stereo not given),6.9%
15,CNCC(O)c1ccc(O)c(O)c1 (stereo not given),4.49%
16,C[C@H]1CC2C3CCC4=CC(=O)C=C[C@]4(C)[C@@]3(Cl)[C@@H](O)C[C@]2(C)[C@@]1(O)C(=O)CO (stereo not given in full),-2.71%
17,O=C1CCC(c2ccc(-n3ccnc3)cc2)=NN1,-5.18%
18,O=C(O)c1ccccc1Nc1ccccc1,8.09%
19,CC(C)C(=O)c1c(C(C)C)nn2ccccc12,52.8% (active)
20,Nc1nc2c(nc(Br)n2C2OC3COP(=O)(O)O[C@@H]3C2O)c(=O)[nH]1 (stereo not given in full),2.8%

# — PubChem BioAssay
